From PubChem BioAssay AID2435 (The Scripps Research Institute Molecular Screening Center, 2010) come the findings set out here.

The whole screen tested about 320,000 compounds, of which about 1,000 (0.31%) were called active.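 How the source made its calls: active means activation above the mean of all tested compounds plus 3 SD, cutoff set per screening run (cut at about 20% in these data); inactive means the rest.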 The full list was thinned out, with actives kept by preference.

The test deals with Oxytocin receptor (Homo sapiens) (UniProt P30559). The test can be described thus: human OXTR agonists, primary screen, fluorescence, CHO-OTR cells, Fluo-8 calcium (AID 2435).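 Further: peak over basal fluorescence ratio from a 100 s FLIPR kinetic read.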 The settings on record: Fluo-8 calcium fluorescence, at 3 µM, stronger effect = higher value, normalized: DMSO 0%, oxytocin 100%.
Chain of Oxytocin receptor (Homo sapiens) (P30559 whole entry, looked up): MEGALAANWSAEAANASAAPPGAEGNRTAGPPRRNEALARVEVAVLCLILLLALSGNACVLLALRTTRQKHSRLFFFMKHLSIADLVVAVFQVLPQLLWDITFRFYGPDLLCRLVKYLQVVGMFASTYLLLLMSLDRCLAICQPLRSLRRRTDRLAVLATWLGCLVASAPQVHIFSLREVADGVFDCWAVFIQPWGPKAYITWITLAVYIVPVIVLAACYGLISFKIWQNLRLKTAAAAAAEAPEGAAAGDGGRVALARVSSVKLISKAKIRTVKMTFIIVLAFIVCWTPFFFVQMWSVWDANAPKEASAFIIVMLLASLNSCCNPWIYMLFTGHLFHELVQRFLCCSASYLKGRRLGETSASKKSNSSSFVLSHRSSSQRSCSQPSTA
Turning to `O=C(CSc1nc2ncccc2[nH]1)Nc1ccc2c(c1)OCCO2`, the activation is -2.32% (inactive).
As to `CCCn1nc2cc(C(=O)NCc3ccccc3)ccc2c1OCC`, the activation is -2.12% (inactive).
The value for `CCOc1cc(/C=C/c2nc3ccccc3c(=O)[nH]2)cc(Br)c1OC` was 0.74% (inactive); that for `COc1ccc(NC(=O)Cn2nnc(C(=O)NCCc3ccc(OC)c(OC)c3)c2N)cc1` was -0.34% (inactive); that for `Oc1ccc2ccc3cccc[n+]3c2c1` was 65.3% (active).
With `O=C(Cn1c(-c2ccc(Cl)cc2)noc1=O)N1CCN(c2ccccc2F)CC1` the figure was 2.36% (inactive).
With `COc1ccc(OC)c(C(C)NC(=S)Nc2ccc(S(=O)(=O)Nc3ncccn3)cc2)c1` (stereo not given) the figure was -0.31% (inactive).
In the case of `Cc1cccc(CN2CCC(CNC(=O)Nc3ccc(F)c(Cl)c3)CC2)c1`, the activation was 28.2% (active).
Take `CN1C(=O)c2cccc3c(N)ccc(c23)C1=O`: the activation is 84.9% (active).
Turning to `CN(C)c1ccc(/C=C2\NC(=S)N(Cc3ccccc3)C2=O)cc1`, the activation is 51.8% (active).
As to `CCc1ccc(-c2nn(-c3ccccc3)cc2CSC(=N)N)cc1`, the activation is 24.2% (active).
Turning to `CC(=O)Nc1ccccc1Sc1ccc2c3c(cccc13)C(=O)N(c1ccc(C)cc1)C2=O`, the activation is -0.75% (inactive).
`COC(=O)CSc1nc2ccccc2c(=O)n1Cc1ccccc1`: the activation was -1.02% (inactive).
Regarding `CCOc1ccc(C)cc1S(=O)(=O)NC1CCCCCC1`, the activation is -1.02% (inactive).
The value for `CC1(C)Oc2ccc3ccc(=O)oc3c2/C(=N/O)C1=O` was -0.3% (inactive).
For the compound `CC(C)(c1ccccc1)c1ccc(OCCN2CCCC2)cc1`, the activation was 16% (inactive).
The value for `O=C(Cc1ccc(Cl)cc1)NC(=S)Nc1ccccc1O` was 55.4% (active); that for `CCc1cccc(CC)c1NC(=O)COc1ccccc1C(=O)c1cc(C#N)c(=O)n(C2CCCCC2)c1` was 2.32% (inactive); that for `Cc1cc2nc3n(c2cc1C)CC1CC(C(=O)NCCC(C)C)N(C)C31` (stereo not given) was 0.52% (inactive).
With `OCCN(Cc1ccccc1)Cc1ccc(Cl)cc1` the figure was -0.86% (inactive); with `O=c1[nH][nH]c(C(F)(F)F)c1C=NCc1ccccc1Cl`, 1.38% (inactive).
For the compound `c1ccc(C2CNCc3c2ccc2ccccc32)cc1` (stereo not given), the activation is 22.4% (active).
The value for `COc1ccc([N+](=O)[O-])cc1NCC(=O)c1ccc(C)cc1` was -1.36% (inactive); that for `Cc1nc(-c2ccccc2)cn2c1nc1ccccc12` was -2.1% (inactive).
With `COc1ccc(C(=O)NC(=S)NNC(=O)CCc2ccccc2)cc1` the figure was 46% (active).
The value for `COc1ccc(C(=O)NC(=S)NC2CCCCC2)cc1` was -1.13% (inactive); that for `COc1ccc(C(=O)NNC(=S)NC(=O)c2ccccc2[N+](=O)[O-])cc1` was -2.16% (inactive).
On to `CCCCOc1ccc(CON(C(C)=O)C(C)=O)cc1Cl`, for which the activation was -0.28% (inactive).
The value for `CCc1ccc(NC(=O)Cn2nnc(C(=O)NCc3ccc(OC)cc3)c2N)cc1` was 0.62% (inactive); that for `COc1ccc(CNC(=O)c2nnn(CC(=O)Nc3cc(C)cc(C)c3)c2N)cc1` was 0.21% (inactive); that for `COC(=O)c1nn(-c2cccc(Cl)c2)ccc1=O` was 0.3% (inactive).
As for `Cc1nn(C)cc1C(=O)c1ccccc1`, the activation is -1.25% (inactive).
The value for `Cc1cccc(NC(=S)NCCc2ccc(Cl)cc2)c1C` was -1.48% (inactive); that for `COc1cc(C(CCN2CCN(c3ccccc3)CC2)c2c(OC)cc(OC)c3ccc(=O)oc23)cc(OC)c1OC` (stereo not given) was 22.2% (active).
In the case of `COCC(C)NC(=O)CSc1nc2nn(-c3ccccc3)c(=O)c-2c2n1CCCCC2` (stereo not given), the activation was -0.74% (inactive).
The value for `Nc1ncnc2c1ncn2[C@@H]1O[C@H](CNCc2cccn2-c2nccs2)[C@@H](O)[C@H]1O` was -0.14% (inactive); that for `O=S(=O)(NCCOc1cccc2cccnc12)c1ccc(F)cc1` was 3.57% (inactive).
With `Cc1ccc(OCC(=O)NCCCNC(=O)c2ccco2)cc1C` the figure was 0.98% (inactive); with `CN(C(=O)CN(CCO)CC(=O)N(C)C(C)(C)Cc1ccccc1)C(C)(C)Cc1ccccc1`, 50.2% (active).
For `Cc1cccc(OCCC(=O)Nc2cc(S(=O)(=O)N3CCCCC3)ccc2N2CCOCC2)c1`, the activation was -0.97% (inactive).
The value for `NC(=O)C1=C[C@@H](c2csc3ccccc23)C[C@@H](OCc2ccc(CO)cc2)O1` was 5% (inactive); that for `CC1CCN(c2c(NCc3ccc(C(=O)NCc4ccccc4)cc3)c(=O)c2=O)CC1` was 0.21% (inactive); that for `CN(CC(=O)Nc1ccc(OC(F)(F)F)cc1)C(=O)C1CCC1` was 3.13% (inactive).
The value for `C=CCOc1cccc(C2C(C(=O)c3ccc(C)o3)=C(O)C(=O)N2c2nnc(C)s2)c1` (stereo not given) was 47.7% (active); that for `COc1cc(NC(=O)CN2C(=O)NC(C)(c3ccc(OC(F)F)cc3)C2=O)cc(OC)c1OC` (stereo not given) was 2.87% (inactive); that for `COc1ccccc1NC(=O)/C=C/C(N)=O` was 0.46% (inactive).
The value for `Cc1cc(N)n2nc(-c3ccc(C(C)(C)C)cc3)cc2n1` was -1.18% (inactive); that for `CCN(CC)CCCNC(=O)CCc1ccccc1` was -0.47% (inactive).
For `O=[N+]([O-])c1ccccc1N/N=C1\CCc2ccccc21`, the activation is 1.32% (inactive).
With `Cn1c2ccccc2c(=O)c2c(O)cccc21` the figure was -1.89% (inactive); with `O=C(NCc1ccco1)/C(=C/c1cccc([N+](=O)[O-])c1)NC(=O)c1ccco1`, -0.34% (inactive).
With `COc1ccccc1OCCNCC(O)COc1cccc2[nH]c3ccccc3c12` (stereo not given) the figure was 20.7% (active); with `Cc1cc(S(=O)(=O)N2CCOCC2)ccc1OCC(=O)Nc1cccc(C(F)(F)F)c1`, 0.91% (inactive); with `COc1ccc(/C=C2\SC(=S)N(CCC(=O)Nc3cccc(C(=O)O)c3)C2=O)cc1OC`, -0.74% (inactive).
With `COc1cc(OC)cc(C(=O)NCC(=O)OCC(=O)NC(C)CCc2ccccc2)c1` (stereo not given) the figure was -0.13% (inactive).
As to `COc1cc(C(F)(F)F)c(C(=O)N(C)c2ccc(Cl)cc2)cn1`, the activation is -1.66% (inactive).
With `CCOc1ccc(CCNC(=O)C2CCN(c3ccc(N4CCOCC4)nn3)CC2)cc1OCC`, the activation is -0.01% (inactive).
The value for `O=C(CCCN1C(=O)CCC1=O)Nc1ccc(Cl)c(C(F)(F)F)c1` was 6.54% (inactive).
With `Cn1cccc1C1(C(F)(F)F)NCCNC1=O` (stereo not given) the figure was 1.22% (inactive); with `CCN(Cc1ccccc1)C(=O)CSc1nc(C)cc2c1C(=O)OC2`, 1.04% (inactive).
The value for `COc1ccccc1NC(=O)CCCc1c[nH]c2ccccc12` was -0.34% (inactive); that for `Nc1ccc2nc3c(=O)[nH]c(=S)[nH]c3nc2c1` was 35.4% (active).
Take `CC(Oc1cccc(Cl)c1)C(=O)Nc1ccc(S(=O)(=O)Nc2ncccn2)cc1` (stereo not given): the activation was 1.17% (inactive).
`CCn1cc(CCC(=O)NCc2ccc(F)cc2)c2ccccc21`: the activation was -1.14% (inactive).
The value for `COc1ccc(N2CCC(N3CCN(C)C(CCO)C3)CC2)cc1` (stereo not given) was -0.23% (inactive).
In the case of `CCCc1nc2ccccc2c(C(=O)OCc2nnc(-c3cc(OC)c(OC)c(OC)c3)o2)c1CC`, the activation is 0.34% (inactive).
The value for `CN(c1ccccc1)c1ccc(/C=c2\s/c(=C(/C#N)C(=O)C(C)(C)C)n(Cc3ccco3)c2=O)cc1` was 20.3% (active).
With `COCCNC(=O)NC(=O)COC(=O)C1(c2ccc(Cl)cc2)CC1` the figure was -1.47% (inactive).
`Cc1ccc(CNC(=O)c2c(-c3ccccc3)noc2C)cc1`: the activation is -1.84% (inactive).
As for `O=C(NCc1cccnc1)C12CC3CC(CC(C3)C1)C2`, the activation is -0.43% (inactive).
As for `CN(C)S(=O)(=O)c1ccc(NC(=O)N2CCOCC2)cc1`, the activation was -0.79% (inactive).
The value for `CC(C)(C)c1ccc(/C=C/C(=O)Nc2ncccn2)cc1` was -1.37% (inactive); that for `CCNC(=S)NNC(=O)Cc1ccccc1` was 1.03% (inactive).
`COc1ccc(N2CCN(C(=O)[C@@H](NC(=O)c3cc(OC)cc(OC)c3)C(C)C)CC2)cc1`: the activation was -0.71% (inactive).
Take `CN(C)CCCN(C(=O)c1ccc(S(=O)(=O)N2CCCCCC2)cc1)c1nc2cc3c(cc2s1)OCCO3`: the activation is 3.02% (inactive).
With `CCCc1ccc(OCC(=O)NNC(=S)NC(=O)c2ccco2)cc1` the figure was 31.6% (active); with `CCC(C(=O)OCC(=O)Nc1ccc(C(=O)Nc2ccc(OC)cc2)cc1)c1ccccc1` (stereo not given), 5.16% (inactive); with `CN(CC(=O)NCc1ccc(Cl)cc1)S(=O)(=O)c1cccs1`, 0.76% (inactive).
As for `Cc1ccc(NC(=O)C(CC(=O)O)C2CCCO2)c(C)c1` (stereo not given), the activation was -0.43% (inactive).
With `COc1cc(/C=C(\C#N)c2nc3c(s2)CC(C)CC3)ccc1O` (stereo not given), the activation is 12.7% (inactive).
For `CCCC(O)(c1ccc(OC)cc1)C(CN(C)C)c1ccccc1` (stereo not given), the activation was 1.32% (inactive).
With `Cc1oc2nc(SCC(=O)Nc3ccc(S(N)(=O)=O)cc3)nc(NC(=O)c3ccccc3)c2c1C` the figure was 0.48% (inactive).
The value for `FC(F)(F)c1cc(-c2ccco2)nc(NCc2ccc(Cl)cc2)n1` was 0.65% (inactive); that for `Cc1ccccc1CCNC(=O)C1CCC(=O)N(Cc2ccc(Cl)cc2)C1` (stereo not given) was -1.42% (inactive); that for `O=C(C1CCCO1)N(Cc1ccccc1)c1ccccc1` (stereo not given) was -1.09% (inactive).
With `O=C(NC(Nc1nc2ccc([N+](=O)[O-])cc2s1)(C(F)(F)F)C(F)(F)F)c1ccccc1` the figure was 20% (active).
Take `O=C(c1ccco1)N1CCN(C(=O)C2CC(c3ccc(F)cc3)=NO2)CC1` (stereo not given): the activation was 38.1% (active).
With `COC(=O)c1ccc(COC(=O)C2CCN(S(=O)(=O)c3c(Cl)cccc3Cl)CC2)o1` the figure was 0.45% (inactive).
Regarding `COCCC(=O)Nc1ccc2c(c1)CN(C(=O)CCOC)CC2`, the activation is 0.4% (inactive).
On to `C=CCOc1cccc(C2C(C(=O)c3ccc(C)o3)=C(O)C(=O)N2CCCn2ccnc2)c1` (stereo not given), for which the activation was -0.44% (inactive).
